Compound activity (PubChem BioAssay)
DT40 TDP1 no CPT – qHTS for Inhibitors of human tyrosyl-DNA phosphodiesterase 1 (TDP1): qHTS in cells in absence of CPT | Potency, µM (top dose mostly 46.2 µM), for inactives: at the highest dose activity change, negative = growth inhibition, usual class: inhibitors | DT40 Tdp1-/- hTDP1 cells, no CPT, ATP luminescence, 48 h | 420,000 compounds, 15% hits; note: potency is the fitted concentration of half-maximal effect; nearly all actives have a fitted effect of over 55% in size
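A cellular qHTS used chicken DT40 cells lacking endogenous Tdp1 but carrying stably transfected human TDP1. Compounds were applied without camptothecin, and cell growth kinetics were judged by ATP-dependent luminescence after ≥48 hr.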
TDP1 cell CPT – DT40-hTDP1 cell growth loss with CPT | chicken DT40 Tdp1-/-;hTDP1 cells + 20 nM CPT, ATP luminescence, 48 h | 420,000 compounds, 12% hits | AID 686979 | Potency, µM (doses to about 46.2 µM), without a hit: at the highest dose activity change, negative = growth inhibition, usual class: inhibitors; note: potency is the fitted concentration of half-maximal effect; nearly all actives have a fitted effect of over 55% in size
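Chicken DT40 Tdp1-/- cells stably complemented with human TDP1 were seeded at 400 cells/well in medium containing 20 nM camptothecin, exposed to pin-transferred compounds, and grown at 37 °C for at least 48 hr. Viability was read as ATP luminescence.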
RORgamma inh – inhibitors of mouse ROR gamma transcriptional activity | 310,000 compounds, 5.4% hits | Potency, µM (top dose mostly 53.6 µM), for inactives: at the top dose activity change, negative = inhibition, most hits filed as inhibitors | Drosophila S2 Gal4-RORgamma UAS-luciferase reporter, 20 h | P51450; note: potency is the fitted concentration of half-maximal effect; nearly all actives have a fitted effect of over 60% in size
Target sequence (P51450 whole entry, looked up, the tested form may be a part): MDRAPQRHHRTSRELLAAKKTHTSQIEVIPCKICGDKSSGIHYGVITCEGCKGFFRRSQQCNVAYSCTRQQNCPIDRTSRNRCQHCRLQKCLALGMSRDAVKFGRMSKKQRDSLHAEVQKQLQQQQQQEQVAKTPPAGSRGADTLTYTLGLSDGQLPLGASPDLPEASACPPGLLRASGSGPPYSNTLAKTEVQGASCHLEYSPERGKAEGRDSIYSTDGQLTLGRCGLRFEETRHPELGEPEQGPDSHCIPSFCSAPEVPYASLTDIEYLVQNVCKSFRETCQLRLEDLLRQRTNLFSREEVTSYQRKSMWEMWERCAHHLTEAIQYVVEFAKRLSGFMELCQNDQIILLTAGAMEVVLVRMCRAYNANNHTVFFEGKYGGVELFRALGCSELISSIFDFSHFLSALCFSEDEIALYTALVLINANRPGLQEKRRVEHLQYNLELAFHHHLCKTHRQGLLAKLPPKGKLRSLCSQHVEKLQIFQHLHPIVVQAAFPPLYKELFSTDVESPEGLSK
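Stable Schneider cell line, Gal4 DNA-binding domain fused to ROR gamma, UAS-luciferase. Cmpd 1 hr RT → CuSO4 700 uM final → 20 hr RT → luciferase reagent 10 min → luminescence.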
VP16 counter – inhibits Gal4-VP16 luciferase reporter, ROR gamma counter-screen. Drosophila S2 Gal4-VP16 UAS-luciferase, luminescence, 20 h. Potency, µM (series often up to 53.6 µM), inactives show at the highest dose activity, negative = inhibition, usual class: inhibitors. 310,000 compounds, 3.5% hits. AID 2546;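 note: Gal4-VP16 expression switched on by copper sulfate through the metallothionein promoter; potency is the fitted concentration of half-maximal effect; nearly all actives have a fitted effect of over 50% in size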
IL-1B inflam inh – inhibitors of inflammasome signaling (IL-1 beta secretion); THP-1 LPS/ATP IL-1B secretion, AlphaLISA, 16 h; hits give low values; activity change, % at 57.5 µM; 360,000 compounds, 4.7% hits; AID 743279; in the data active = activity change below about -50%; inconclusive = mostly about -30% to -49%
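Secreted IL-1B measured by AlphaLISA bead assay after 16 h compound exposure of THP-1 cells; compounds (final up to 57.5 uM) added 1 h before LPS (250 ng/mL) and ATP (1.25 mM) stimulation; lower signal means less secretion.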
ELG1 repair inh – blocks ELG1-dependent DNA repair in HEK293T cells; HEK293T ELG1-luciferase reporter, luminescence, 16 h; DNA damage induced by 5-fluorouridine; Potency, µM (top dose mostly 46.1 µM), for the others: at the highest dose activity change, negative = inhibition, most hits filed as inhibitors; 330,000 compounds, 2.3% hits; AID 504467; note: potency is the fitted concentration of half-maximal effect; nearly all actives have a fitted effect of over 55% in size
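Reporter activity after DNA damage by 5-fluorouridine is monitored. Compound-treated cells incubate 16 hr at 37 °C, then ONE-Glo is added for 30 min before luminescence reading.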
* marks the source's active call; other numbers are inactive results; ? = inconclusive; . = no result given; ! = not confirmed by another sample; [ ] = dose if it differs, or a comment. The list is not random: actives were taken first. Their share in the collection is about 21%. Unless noted, calls come from the whole dose curve; as a rule, active = well fitted curve in the direction sought with a large enough effect; inconclusive = small, poorly fitted or top-dose-only effect, or another doubt; inactive = no such curve, though single readings can be large; an effect the other way counts as inactive or inconclusive. % is set by controls: 0 for no effect and ±100 for the full control effect.

SMILES	DT40 TDP1 no CPT	TDP1 cell CPT	RORgamma inh	VP16 counter	IL-1B inflam inh	ELG1 repair inh
Cc1cccc(OCc2n[nH]c(=S)n2C2CCCCC2)c1	?	23.1µM*	0.794µM*	1.26µM*	20.8	-14.8%
CCS(=O)(=O)c1ncc(Cl)c(C(=O)N(Cc2ccccc2)c2ccc(OC)cc2)n1	0.651µM*	1.03µM*	.	.	.	.
COc1ccc(S(=O)(=O)N(CCc2ccccc2)CC(=O)O)cc1C	-17.7%	-8.6%	-2.6%	0.9%	2.5	-1.1%
CC(C)n1cc(NC(=O)c2cc(-c3ccccc3)on2)cn1	3.66µM*	5.17µM*	19.8%	3.0%	17.6	?
COc1ccc(CNC(=O)CSCc2cnn(-c3ccccc3)c2-n2cccc2)cc1	23.1µM*	-25.5%	13.6%	13.4%	-22.0	-29.2%
Cn1ncc([N+](=O)[O-])c1C(=O)Nc1ccc(Cl)cc1	16.5%	-9.5%	-0.3%	4.5%	?	-5.9%
CC(=O)Nc1ccccc1OCc1cc(=O)n2c3c(sc2n1)CCCC3	-15.5%	0.1%	.	.	.	.
CCC(=O)Nc1ccc(S(=O)(=O)NC[C@H]2O[C@@H](n3cnc4c(=O)[nH]c(N)nc43)[C@H](O)[C@@H]2O)cc1	21.4%	9.7%	.	.	6.5	.
O=C(CSc1n[nH]c(=O)[nH]c1=O)Nc1ccc(SC(F)F)cc1	8.7%	10.5%	.	.	20.6	0.0%
Cc1ccc2nc(CCl)[n+]([O-])c(-c3ccccc3)c2c1	16.4µM*	25.9µM*	?	17.7%	?	0.9%
COc1cccc(NC(=S)NCCc2ccccn2)c1	0.6%	1.0%	?	17.8µM*	-2.3	?
CNC(=O)/C(C#N)=C\c1cc(C)n(-c2ccc(N3CCOCC3)cc2)c1C	?	?	-3.0%	1.2%	15.8	?
CCOc1ccc(NCc2nc3ccccc3n2CCOc2ccc(C)cc2)cc1	8.2µM*	6.51µM*	.	.	.	.
O=C1C(=O)N(c2ccccn2)C(c2cccc([N+](=O)[O-])c2)/C1=C(/O)c1ccc(Br)cc1 (stereo unspecified)	10.5%	-5.3%	25.9%	-6.0%	15.2	-2.6%
O=C(Nc1cnn(Cc2ccc(Cl)cc2)c1)c1cccs1	8.2µM*	11.6µM*	?	-8.5%	-26.7	25.5%
COc1ccc(C)cc1NC(=O)CCC(=O)Nc1ccc2nc(N3CCN(C)CC3)cc(C)c2c1	?	?	4.6%	-13.5%	-2.1	?
CCCCn1c(N)c(N(CC(C)C)C(=O)C2CCN(S(=O)(=O)c3ccc(C)cc3)CC2)c(=O)[nH]c1=O	-18.3%	-13.8%	.	.	-0.5	1.0%
N#Cc1cccc(NC(=O)c2cc(C3CCCCN3C(=O)C3CC3)on2)c1 (stereo unspecified)	?	25.9µM*	.	.	0.0	.
CC(C)c1ccc(NC(=O)CNS(=O)(=O)c2ccc(F)cc2)cc1	11.6µM*	16.4µM*	?	-12.0%	38.4	-26.1%
CCOC(=O)C1CCCCN1C(=O)CCc1nnc(-c2ccc3c(c2)OCO3)o1 (stereo unspecified)	-24.7%	-23.7%	.	.	0.7	.
O=C(NN=Cc1ccccc1O)C1CC1	10.3µM*	5.8µM*	.	.	-0.5	.
COc1cccc(C2C=C(c3ccc(OC)cc3OC)Nc3nnnn32)c1 (stereo unspecified)	16.4µM*	?	-13.1%	0.0%	-5.2	18.4µM*
Cc1ccc(NC(=O)C(Cc2ccccc2)NS(=O)(=O)c2cccc3nsnc23)c(C)c1 (stereo unspecified)	?	-13.6%	.	.	.	.
COc1ccc(-n2c(=S)[nH]c3ccccc32)cc1	-4.7%	-25.9%	4.47µM*	20µM*	28.6	-3.1%
CCCCN(C)CCNC(=O)c1ccc2c(c1)NC(=O)C(N1CCCCC1)S2 (stereo unspecified)	?	?	41.7%	-11.3%	-10.9	-3.2%
SMILES	DT40 TDP1 no CPT	TDP1 cell CPT	RORgamma inh	VP16 counter	IL-1B inflam inh	ELG1 repair inh
CCCCCCc1cc2cc(S(=O)(=O)c3ccc(F)c(Cl)c3)c(=O)oc2cc1O	7.31µM*	5.8µM*	?	3.98µM*	-51.2*	?
C[C@H](NC(=O)c1nc[nH]c1C(=O)NCc1ccccc1)C(=O)OCc1ccccc1	-18.2%	4.6%	?	-20.8%	50.8	3.7%
C=CCn1c(CSc2nc3ccccc3s2)n[nH]c1=S	-3.1%	3.0%	11.1%	-24.5%	26.0	39.6%
CN(CCO)C(=O)c1cn(C2CCCN(Cc3cc4ccccc4s3)C2)nn1 (stereo unspecified)	-25.3%	-19.1%	.	.	.	.
Cc1onc(-c2ccccc2)c1C(=O)NC(=S)NNC(=O)c1ccco1	16.4µM*	?	-32.5%	7.9%	93.9	23.1µM*
O=C(/C=C/c1ccccc1Cl)N(Cc1ccccc1)C1CCS(=O)(=O)C1 (stereo unspecified)	?	?	26.2%	-10.6%	?	-14.8%
COCCCNC(=O)CNC(=O)c1nn(-c2ccc(OC)c(Cl)c2)c(=O)c2ccccc12	?	-5.6%	5.7%	-0.4%	4.9	-5.4%
Cc1cccn2c(=O)c3cc(C(=O)NC4CCCCC4)n(C)c3nc12	3.26µM*	4.61µM*	-3.0%	3.7%	-6.3	-1.5%
COc1ccccc1NC(=O)COC(=O)Cn1cnc2c1c(=O)n(C)c(=O)n2C	-11.2%	?	.	.	-4.2	8.2%
COc1cccc(C(O)c2ncc(-c3ccccc3OC)[nH]2)c1 (stereo unspecified)	-25.2%	-29.0%	.	.	-7.0	.
CC(=O)Nc1ccccc1-c1nc2ccc(C(=O)N3CCN(c4cc(C)ccc4C)CC3)cc2[nH]c1=O	14.6µM*	?	11.5%	3.1%	-4.3	?
Nc1nc(NCCO)nc(N2CCCCCC2)c1[N+](=O)[O-]	-4.0%	-5.5%	12.9%	1.5%	-16.8	-2.3%
CSc1ncc(C(=O)N2CCN(c3cccc(C(F)(F)F)c3)CC2)c(C)n1	18.4µM*	?	.	.	.	.
CCCCOC(=O)c1[nH]c2c(c1C)C(=O)CC(c1cc(OC)c(OC)c(OC)c1)C2 (stereo unspecified)	5.17µM*	6.51µM*	?	?	4.2	?
CC(=O)c1cc(-c2ccccc2)n(CC(=O)Nc2cccc(C)c2)c1C	14.6µM*	18.4µM*	16.8%	-4.8%	-4.1	-10.8%
CCn1cnnc1SCC(=O)Nc1ccccc1C(=O)NC1CC1	-18.6%	-13.1%	.	.	23.4	10.0%
C/C=C/OC(=O)NC(c1ccccc1)[C@]1(C(C)=O)CCOC1=O (stereo partly specified)	.	.	8.6%[10 µM]	-6.6%[10 µM]	.	.
Cc1ccc(N(C(C)C(=O)Nc2ccc3c(c2)OCO3)S(C)(=O)=O)cc1 (stereo unspecified)	20.6µM*	13µM*	32.5%	-5.2%	-4.4	3.7%
CCOC(=O)C(CC)/C(C)=N/NC(=O)c1ccc([N+](=O)[O-])cc1 (stereo unspecified)	-0.6%	?	12.6µM*	?	-8.4	2.2%
